# Results taken from PubChem BioAssay.
# Unmarked numbers belong to inactive results. How the calls were made is not given here.
# Biological target: Pantothenate synthetase (Mycobacterium tuberculosis (strain ATCC 25618 / H37Rv)) (UniProt P9WIL5)
# Test: Coupled enzyme confirmation of inhibitors against recombinant Mtb PanC (AID 375);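 further: 0% = full reaction with vehicle and 100% = no enzyme background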
# Details: coupled enzyme assay; at 10 µM, stronger effect = higher value
# Pantothenate synthetase (Mycobacterium tuberculosis (strain ATCC 25618 / H37Rv)), sequence (P9WIL5 whole entry, looked up): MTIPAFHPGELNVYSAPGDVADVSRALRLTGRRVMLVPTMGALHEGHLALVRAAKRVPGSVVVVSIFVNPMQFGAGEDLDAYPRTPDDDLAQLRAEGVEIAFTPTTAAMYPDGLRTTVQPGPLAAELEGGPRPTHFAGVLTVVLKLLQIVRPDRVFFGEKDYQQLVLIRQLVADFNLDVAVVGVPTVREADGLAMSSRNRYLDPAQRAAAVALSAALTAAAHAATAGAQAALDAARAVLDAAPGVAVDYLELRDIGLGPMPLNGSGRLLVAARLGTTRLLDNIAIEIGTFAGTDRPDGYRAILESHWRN
row,Structure (SMILES),inhibition [%]
1,CCOc1ccc(NC(=O)CSc2nc3cccnc3n2CC)cc1,0
2,Cc1cccc(N(C)C(=S)Oc2ccc3ccccc3c2)c1,7
3,N#CC1=C(N)SC(N)=C(C#N)C1c1ccc(C(F)(F)F)cc1,0
4,CCOC(=O)N1CCC(NC(=O)C2CCCN(C(=O)c3cc4sccc4n3C)C2)CC1 (configuration not stated),0
5,Nc1cc(-c2ccccc2)ccc1O,1
6,COc1ccccc1CNC(=O)CCn1c(=O)[nH]c2ccsc2c1=O,2
7,Cc1ccc(C)c(N2C(=O)CN=C2Nc2ccccc2Cl)c1,4
8,N#CCc1c(C#N)c(N)nc(N2CCN(S(=O)(=O)c3ccccc3)CC2)c1C#N,6
9,CCCCc1oc2ccccc2c1C(=O)c1cc(I)c(OCCN(CC)CC)c(I)c1,8
10,CCC(=O)N1CCc2cc(S(=O)(=O)CCC(=O)Nc3ccc(F)c(F)c3)ccc21,0
11,N=c1nc(N2CCCCC2)cc(N)n1O,0
12,Fc1ccc(-c2nnc(CN3CCN(c4ncc(C(F)(F)F)cc4Cl)CC3)o2)cc1,0
13,Cc1cnc(C(=O)Nc2nnc(C(C)C)s2)cn1,0
14,Cc1cc(=O)oc2c1ccc1oc(/C(=N/O)c3ccccc3)c(C)c12,0
15,COc1ccc(NC(=O)Cn2nnc(-c3ccccc3N)n2)cc1OC,0
16,CCCOc1ccc(N2C(=O)C3ON(c4ccccc4)C(c4ccc(O)c(OC)c4)C3C2=O)cc1 (configuration not stated),1
17,CC(=O)NCCC(=O)Nc1ccc(C)c(F)c1,6
